High-throughput results deposited in PubChem BioAssay by National Center for Advancing Translational Sciences (NCATS).
A selection: hits, their analogues and other compounds. The true share with any hit is near 11%.
12-hLO inh: inhibitors of human 12-lipoxygenase (ALOX12); Potency, µM (highest dose often 57.1 µM), without a hit: top-dose activity change, negative = inhibition, usual class: inhibitors; hit rate 0.12% among 150,000; P18054; purified 12-hLO, xylenol orange hydroperoxide absorbance; note: potency is the fitted concentration of half-maximal effect; nearly all actives have a fitted effect of over 55% in size
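Hydroperoxide formation by human 12-lipoxygenase from 40 uM arachidonic acid was followed colorimetrically via ferric-xylenol orange complex, using the 573/405 nm absorbance ratio. Enzyme concentration was 150 nM, with 30 min reaction at room temperature.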
IMPase Li cell: membrane-permeable IMPase blocker, potentiated with lithium; CHO-M1 cells, IP1 TR-FRET (IP-One), carbachol + lithium; Potency, µM (doses to about 59.4 µM), for inactives: top-dose activity, negative = IMPase inhibition, usual class: inhibitors; hit rate 0.35% among 210,000; AID 1457;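 note: IP1 builds up when IMPase is blocked and the TR-FRET signal falls; potency is the fitted concentration of half-maximal effect; plate controls were basal vehicle for no effect and high inhibitor control for full effect; nearly all actives have a fitted effect of over 50% in size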
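CHO-M1, 2000 cells/well, 16–30 h culture; cpd + low Li+, 30 min 37C; lysis with d2-IP1/Eu-anti-IP1 Ab, 10 min RT; TR-FRET 665/620 ratio and 620 channel; AC50 via Hill.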
ALDH1A1 inh: ALDH1A1 (human) enzyme inhibition | Purified ALDH1A1, NADH fluorescence, propionaldehyde substrate | Potency, µM (series often up to 75.3 µM), without a hit: at the top dose activity, negative = inhibition, hits mostly inhibitors | hit rate 7.3% among 220,000 | P00352; active = well fitted inhibition curve with a large enough effect, not every such curve was filed as active; inconclusive = small, poorly fitted or top-dose-only effect, or another doubt; inactive = no such curve, though single readings can be large or run the other way;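 note: potency is the fitted concentration of half-maximal effect; plate controls were no enzyme wells and a reference inhibitor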
HPGD inh: HPGD (human) dehydrogenase inhibition. purified HPGD, NADH fluorescence kinetic, PGE2 substrate. hit rate 4.3% among 150,000. P15428. AID 894. Potency, µM, without a hit: top-dose activity change, negative = inhibition, most hits filed as inhibitors; active = well fitted inhibition curve with a large enough effect, not every such curve was filed as active; inconclusive = small, poorly fitted or top-dose-only effect, or another doubt; inactive = no such curve, though single readings can be large or run the other way; note: potency is the fitted concentration of half-maximal effect
Target sequence (P15428 whole entry, looked up): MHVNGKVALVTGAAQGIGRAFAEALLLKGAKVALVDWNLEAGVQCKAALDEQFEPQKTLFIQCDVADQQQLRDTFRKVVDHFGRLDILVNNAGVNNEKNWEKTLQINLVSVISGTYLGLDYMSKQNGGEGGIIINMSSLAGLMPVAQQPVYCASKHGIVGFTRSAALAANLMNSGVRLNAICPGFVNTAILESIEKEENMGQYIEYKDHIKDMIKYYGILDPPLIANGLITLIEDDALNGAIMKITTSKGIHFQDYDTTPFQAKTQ
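20 nM HPGD preincubated 15 min at room temperature with compound in 50 mM Tris-HCl pH 8, 0.01% Tween 20. Started with 1 mM NAD+ and 30 uM prostaglandin E2; NADH fluorescence (360/450 nm) read 5 times over 30-s intervals, last minus first.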
IMPase inh: membrane-permeable compound that blocks inositol monophosphatase; P97697; CHO-M1 cells, IP1 accumulation, HTRF TR-FRET ratio; inhibition (IP1 accumulation), % at 46.1 µM; 120,000 tested, under 10 active; AID 901; active = well fitted curve in the direction sought with a large enough effect in the signal ratio, not every such curve was filed as active; inconclusive = small, poorly fitted or top-dose-only effect, or a change in a side signal; inactive = no such curve, though single readings can be large or run the other way; the % refers to the signal ratio;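 note: cells stimulated with carbachol in lithium chloride buffer; plate controls were DMSO basal wells for no effect and reference inhibitor wells for full effect; higher means more IMPase inhibition seen as more IP1 and lower FRET ratio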
Target sequence (P97697 whole entry, looked up): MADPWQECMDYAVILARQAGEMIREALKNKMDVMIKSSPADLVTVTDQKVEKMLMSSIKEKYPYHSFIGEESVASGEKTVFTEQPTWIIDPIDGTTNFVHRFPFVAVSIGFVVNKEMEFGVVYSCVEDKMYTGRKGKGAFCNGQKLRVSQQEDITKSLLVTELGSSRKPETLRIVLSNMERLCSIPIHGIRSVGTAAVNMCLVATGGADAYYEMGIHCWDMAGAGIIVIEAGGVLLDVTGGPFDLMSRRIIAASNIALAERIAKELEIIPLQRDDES
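Measured: the HTRF emission ratio (665/620 nm) plus the 620 nm donor channel, each fitted to the Hill equation to give AC50. Cells were CHO-M1 given compounds up to 46 uM and a 30 min carbachol stimulation at 37C.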
PNC assembly inh: perinucleolar compartment assembly inhibition; PC3M PTB-GFP, PNC prevalence imaging, 16 h; hits give low values; hit rate 3.1% among 140,000; activity change (PNC), negative = inhibition, % at 10 µM;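 active = readout at or below -70, meaning at least 70% loss of cells showing the perinucleolar compartment, a nuclear body marking cancer cells; inconclusive = readout between -30 and a set limit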;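 note: plate controls were DMSO wells for no effect and camptothecin positive control wells for full effect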
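Compounds are pinned in duplicate onto adhered PC3M cells stably expressing GFP-tagged PTB and incubated 16 h at 37 C. Cells are then fixed, nuclei stained with Hoechst, and PNC-positive cells counted.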
The depositor's hits bear a star; ? = inconclusive; . = not tested or not shown; ! = not confirmed by another sample; [ ] = dose if it differs, or a comment. Unless noted, calls come from the whole dose curve; as a rule, active = well fitted curve in the direction sought with a large enough effect; inconclusive = small, poorly fitted or top-dose-only effect, or another doubt; inactive = no such curve, though single readings can be large; an effect the other way counts as inactive or inconclusive. Unless noted, % is set by controls: 0 for no effect and ±100 for the full control effect.

SMILES	12-hLO inh	IMPase Li cell	ALDH1A1 inh	HPGD inh	IMPase inh	PNC assembly inh
Cc1oc2cc(OCc3cnn(-c4ccccc4)c3)ccc2c(=O)c1Oc1ccccc1F	2%	3%	5µM*	-18%	.	-2
COC(=O)c1c(NC(=O)c2nc3ccccc3s2)sc2c1CCN(C(C)=O)C2	5%	14%[38.3 µM]	13µM*	-29%	9	35
CCN1C(=O)c2ccc(C(=O)Nc3ncc(C)s3)cc2C1=O	.	-5%	2.2µM*	.	.	.
CCN1/C(=C/C(C)=O)Sc2ccc(OC)cc21	-9%	29%[38.3 µM]	?	13µM*!	6	?
COc1ccccc1OCCCOc1ccc([N+](=O)[O-])cc1Cl	4%	-19%[38.3 µM]	-3%	16µM*	14	42
CC(C)Cc1nnc(NS(C)(=O)=O)s1	-1%	-24%[38.3 µM]	25µM*	-19%	?	20
C=CCc1ccccc1OC[C@H](O)CNC(C)C	4%[25.6 µM]	6%	12%[20.9 µM]	-6%	-3[20.6 µM]	.
O=[N+]([O-])c1cc(Br)c(O)c(/C=N/Nc2nnnn2-c2cccc3ccccc23)c1	?	21%[38.3 µM]	18µM*	?	2	-7
O=C(CSc1cn(CC(=O)N2CCCCC2)c2ccccc12)NCC1CCCO1 (stereo not drawn)	.	7%	?	.	.	.
CC(=O)OCc1c(C(F)(F)F)nn(C)c1Oc1ccccc1	1%	1%	-11%	-1%	6	20
O=C(c1cc2c(cc1Br)OCCCO2)N1CCCCC1	0%	-3%	9%	2.2µM*	.	30
CCOC(=O)c1c(NC(=O)C2C3C=CC(CC3)C2C(=O)O)sc(C)c1CC (stereo not drawn)	0%	?	-1%	-16%	.	-4
COc1ccccc1CNC(=O)C1CCN(Cc2nc(-c3cccc(Cl)c3)oc2C)CC1	-9%	2%[38.3 µM]	7%	-5%	?	5
Cc1cn(C2OC(COC(=O)c3ccccc3)C(OC(=O)c3ccccc3)C2OC(=O)c2ccccc2)c(=O)[nH]c1=O (stereo not drawn)	1%	8%	12%	-12%	-4	-119*
CC1=C(C(N)=O)C(c2ccc(Cl)cc2Cl)n2ncnc2N1 (stereo not drawn)	2%	-10%[38.3 µM]	7%	-3%	-7	-23
CCCNC(=O)/C=C/c1ccc(C(C)C)cc1	2%	-1%	?	-20%	.	27
Cc1cc(O)cc(O)c1C(=O)OC1(C)C(=O)C=C2C=C(/C=C/C(=O)O)OC=C2C1=O (stereo not drawn)	.	5%	?	-17%	.	.
CN1CCN(c2ncnc3ccc(-c4ccoc4)cc23)CC1	.	17%	?	.	.	.
CC1(C)CC(=O)C(C=Nc2cccnc2/N=C/C2=C(O)CC(C)(C)CC2=O)=C(O)C1	.	5%	2.2µM*	.	.	.
Cc1cccc(C(=O)c2c(N)sc3c2CCCC3)c1	-9%	.	?	.	-2	-8
COc1cccc(CS(=O)(=O)c2nnnn2-c2ccccc2)c1	.	16%	1µM*	-15%	.	.
CCOC(=O)N1CCN(C(=O)c2cc(-c3ccc(OCC)cc3)nc3ccccc23)CC1	-12%	2%[38.3 µM]	?	?	5	-95*
CN(C)Cc1ccc(C(C)(C)C)cc1-c1cc(C(C)(C)C)ccc1CN(C)C	-3%[11.4 µM]	-9%	-2%[13.5 µM]	-11%	.	.
COc1cccc(NC(=O)N2CCN(c3nnnn3-c3ccccc3)CC2)c1	.	-2%	6.3µM*	.	.	.
COC1C(O)COC1/C=C/c1ccccc1 (stereo not drawn)	.	.	-1%[13.5 µM]	.	.	.
COCCNCC(=O)NCC12CC3CC(CC(C3)C1)C2	2%	-3%[38.3 µM]	28µM*	-6%	0	-22
Cc1cccn2c(=O)c(/C=C(\C#N)c3nc4ccccc4s3)c(Oc3ccc(Br)cc3)nc12	.	.	.	.	5	.
CCCn1c(-c2ccc(F)cc2)nc2c(NC(C)CCCN(CC)CC)nc(C)nc21 (stereo not drawn)	7%	6%	?	?	.	.
CCN(CC)S(=O)(=O)c1cccc(NC(=O)COC(=O)CCC(=O)c2ccc(F)cc2)c1	-3%	-3%	-3%	1%	.	-82*
Cc1ccccc1-n1c(SCc2c(C)noc2C)nnc1-c1cccnc1	-6%	.	5%	.	3	?
